Among all 92,000 compounds or so, about 1,200 (1.3%) were called active. Shown is part of a subset that was picked to be rich in actives. Values without a mark were called inactive.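 The calls were made as follows: active = activation above the mean of all tested compounds plus 3 SD (cut at about 9.5% in these data); inactive = the rest.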

This test can be described thus: compounds raising TTR promoter-driven luciferase – cell-based, luminescence, SH-SY5Y, TTR promoter Gaussia luciferase, primary screen (AID 1117267).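 Also: cells exposed to compounds for one day before reading; 0% = median of all test compound wells on the plate.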 The following applies: at 16.7 µM, stronger effect = higher value, 100% = recombinant luciferase protein wells.
For the compound `O=S(=O)(Cc1ccccc1)c1nc2ccccc2n1Cc1ccccn1`, the activation was -0.52%.

Turning to `COc1ccc(S(=O)(=O)NCC(=O)NCc2cc(=O)n(C)c(=O)n2C)cc1F`, the activation was 53.5% (active).

In the case of `Cc1cccc(N2C(=O)CC(SC(N)=Nc3ccccc3)C2=O)c1` (configuration not stated), the activation was 11.1% (active).

Take `CC(C)N(C(=O)[C@H]1C[C@H](CC(=O)NCCC2=CCCCC2)C(=O)N2CCc3c([nH]c4cc(CCC(=O)N(C)C)ccc34)[C@]12C)C(C)C`: the activation is -0.83%.

Turning to `O=C(O)CSc1nccc2ccccc12`, the activation is -2.92%.

For the compound `NC(=O)c1oc2ccccc2c1NC(=O)CS(=O)(=O)c1ccccc1`, the activation is -0.61%.

Consider `Cc1nc(N2CCOCC2)sc1C(=O)NN`, for which the activation was -0.39%.

For `N#Cc1ccc(CSc2nnc(-c3ccccn3)n2-c2ccc(Cl)cc2)cc1`, the activation is 28% (active).

As for `CC1CCN(CCC(=O)Nc2ccccc2)CC1`, the activation is 0.42%.

With `COc1ccccc1CNC(=O)C1CCN(S(=O)(=O)c2ccc3c(c2)OCCO3)CC1`, the activation was 0%.

On to `COc1ccccc1CC(=O)Nc1ccc(S(=O)(=O)N2CCCC2)cc1`, for which the activation is 1%.

As for `Cc1c(NC(=O)C(=O)N/N=C/c2cccs2)c(=O)n(-c2ccccc2)n1C`, the activation is -1.22%.

For the compound `COC(=O)C1CCN(C(=O)c2ccc3oc(Cc4ccc(Cl)cc4)nc3c2)CC1`, the activation is -1.37%.

On to `O=C(NCc1ccccc1)C(c1cccnc1)N(C(=O)c1csnn1)c1ccc(F)cc1` (configuration not stated), for which the activation was 4.37%.

In the case of `CC(C(=O)N(C)CC(=O)Nc1ccccc1C(F)(F)F)N1C(=O)c2ccccc2C1=O` (configuration not stated), the activation is 2.02%.

In the case of `CCOC(=O)c1cc(-c2ccc(Cl)s2)nc2c1c(C)nn2C`, the activation was 15.8% (active).

For the compound `COc1ccc(C(C)NC(=O)C23CC4CC(CC(C4)C2)C3)cc1` (configuration not stated), the activation was 0.59%.

Consider `Cc1ccccc1/[N+]([O-])=C/c1ccncc1`, for which the activation was 11% (active).

As to `CCC(O)C1CCN(Cc2cn(-c3ccc(OC)cc3)nc2-c2cccc(F)c2)CC1` (configuration not stated), the activation was 2.63%.

For the compound `CCN(C(=O)CN1C(=O)/C(=C/c2ccc(F)cc2)SC1=S)C1CCS(=O)(=O)C1` (configuration not stated), the activation is 1.08%.

Regarding `O=C(COC(=O)c1ccc2ncsc2c1)Nc1ccc(Cl)cc1`, the activation was 1.52%.

Regarding `COC(=O)c1cnn2c(C(F)(F)F)cc(-c3ccco3)nc12`, the activation is 10.2% (active).

Consider `CCc1ccccc1OCC(=O)Nc1ccc(C)c(S(=O)(=O)N2CCCCCC2)c1`, for which the activation is -2%.

As to `O=C(Cn1cnc2ccccc21)Nc1ccccc1-c1ccccc1`, the activation is -1.54%.

Regarding `O=C(CN1C(=O)COc2ccccc21)Nc1ccc(F)cc1`, the activation is 2.98%.

Regarding `CC(Oc1cccc(Cl)c1)C(=O)NC1CC(C)(C)NC(C)(C)C1` (configuration not stated), the activation is -0.86%.

Consider `O=C(CCc1nnc(CCCCc2ccccc2)o1)NC(c1cccnc1)C(F)(F)F` (configuration not stated), for which the activation was -0.47%.

In the case of `C#CCOCCOCCOCCNc1nc(N2CCOCC2)nc(N2CCN(C(=O)[C@H](Cc3ccc(O)cc3)n3cc(CCO)nn3)CC2)n1`, the activation was -0.17%.

On to `COC(=O)COc1ccc2oc(=O)cc(C)c2c1`, for which the activation is -3.29%.

On to `O=C(NNC1=NCCC1)c1cccc(S(=O)(=O)N2CCCCC2)c1`, for which the activation is 12% (active).

For the compound `COc1ccc(C(=O)N2CCCC(C(=O)c3ccccc3OC)C2)cc1OC` (configuration not stated), the activation is -0.18%.

Regarding `CC(C)Cn1c(N)c(C(=O)COC(=O)C2CCCN2C(=O)c2cccs2)c(=O)n(C)c1=O` (configuration not stated), the activation was -0.78%.

As for `COc1ccc(NS(=O)(=O)c2ccc(C(=O)Nc3c(C)n(C)n(-c4ccccc4)c3=O)cc2)cc1`, the activation is -1.99%.

Take `O=C(c1cc(S(=O)(=O)N2CCOCC2)ccc1Cl)N1CCOCC1`: the activation is 2.72%.

As to `C(=N\n1cnnc1)/c1cccnc1`, the activation is 9.82% (active).

With `COc1ccc2c(c1)O/C(=C\c1ccccc1O)C2=O`, the activation is -0.14%.

For `O=C1CCN(Cc2ccc([N+](=O)[O-])cc2)CCN1[C@H](CO)Cc1ccccc1`, the activation was -6.98%.

Take `CCOCC(=O)Nc1sc2c(c1C(=O)OCC)CCCC2`: the activation is 2.19%.

On to `COc1ccc(NC(=O)CCNC(=O)Cn2cnc3sc4c(c3c2=O)CCCC4)cc1OC`, for which the activation is -1.59%.

Consider `Cc1ccc(Sc2cc(C(=O)c3ccccc3C(=O)O)ccc2[N+](=O)[O-])cc1`, for which the activation was 1.71%.

Regarding `COc1cccc(-c2cnc(C(O)c3ccccc3OC)[nH]2)c1` (configuration not stated), the activation is 9.73% (active).

Turning to `Cc1cn(C2CC(O)C(CO)O2)c(=O)n(CCCc2ccccc2)c1=O` (configuration not stated), the activation is 1.94%.

With `CCOC(=O)N1CCN(S(=O)(=O)c2ccc(-n3cnnn3)cc2)CC1`, the activation is -1.92%.

`Cc1ccc2c(c1)N(CC(=O)N1CCCc3ccccc31)C(=O)C(C)O2` (configuration not stated): the activation is -0.78%.

In the case of `CN(CCc1ccccc1)C(=O)c1cccc(NC(=O)Cc2cccc(NC(=O)C3CCCN(C(=O)CCc4ccccc4)C3)c2)c1` (configuration not stated), the activation is -4.56%.

Turning to `C(#CCN1CCOCC1)CCCN1CCOCC1`, the activation was 0.16%.

Turning to `CCCCCCNS(=O)(=O)c1ccccc1Br`, the activation was -0.76%.

On to `O=C(c1ccc(Cl)c(Cl)c1)N1CCCC1`, for which the activation was 4.23%.

Consider `Cc1cccc(OCCCC(=O)Nc2ccc(S(=O)(=O)N3CCCC3)cc2)c1`, for which the activation is -3.27%.

As to `O=C(CS(=O)(=O)c1ccccc1)Nc1ccc(S(=O)(=O)Nc2ccccn2)cc1`, the activation was 11.2% (active).

On to `CCOc1ccc(C(=O)NCC(=O)N2CCN(c3ccc(C(F)(F)F)cn3)CC2)cc1`, for which the activation was 0.73%.

Turning to `CCCOC1CCCN(Cc2cn(C)nc2-c2ccccc2F)C1` (configuration not stated), the activation is 0.85%.

With `Cc1nnc(SCC(=O)NNC(=O)c2ccc(Cl)cc2)n1CC1CCCO1` (configuration not stated), the activation is -0.27%.

For the compound `COc1ccc(CNc2nccs2)cc1`, the activation is -0.05%.

As for `C[C@H](NC(=O)C1CCN(S(=O)(=O)c2ccccc2)CC1)C(=O)NCc1ccccc1`, the activation is 10.2% (active).

In the case of `COc1ccc(S(=O)(=O)N(CC(=O)N/N=C/c2ccccc2C(=O)O)c2ccccc2OC)cc1`, the activation is -0.82%.

Take `CC(C)NC(=O)c1ccc(Sc2ccccc2)c([N+](=O)[O-])c1`: the activation was 14.4% (active).

Turning to `COc1ccc2[nH]c3c(=O)n(Cc4ccco4)cnc3c2c1`, the activation is 1.08%.

Turning to `CCOC(=O)c1c(C)c(C(=O)NCCc2ccc(S(N)(=O)=O)cc2)c(C)n1CC`, the activation was -1.43%.

Take `Brc1ccc(-c2csc(N/N=C/c3cccnc3)n2)cc1`: the activation is -4.96%.

Consider `CCC(=O)c1c(CC)c2n3c1=CC[C@H]3CC(Br)C=2` (some centres not stated), for which the activation was -0.76%.

`Cn1c(=O)c(=O)n(C)c2cc(S(=O)(=O)NCCN3CCN(c4ccccc4F)CC3)ccc21`: the activation is -0.31%.

For `Cc1cccc(NC(=O)c2cccc(C(F)(F)F)c2)c1`, the activation is 0.86%.

Turning to `C/C(CC(=O)Nc1ccc(Cl)cc1)=N\NC(=O)C(=O)NCCO`, the activation is -1.14%.

As for `CCOC(=O)Cc1csc(NC(=O)COc2ccc3c(C)cc(=O)oc3c2)n1`, the activation is -0.4%.

For `CCOc1ccc(CCN2C(=O)C(=O)N([C@@H](Cc3ccc(O)cc3)CN3CCC[C@H]3CN3C(=O)C(=O)NC[C@@H]3CC(C)C)C[C@@H]2Cc2ccccc2)cc1`, the activation was 2.35%.

As for `CCCCOCCCNC(=O)C[C@H]1C[C@@]2(C(=O)OC)C(=C[C@H](C(C)(C)C)O[C@@H]2C)N(CCc2ccc(OC)c(OC)c2)C1=O`, the activation is 14.6% (active).

In the case of `COc1ccccc1N1CCN(c2nc(C)cc(=O)[nH]2)CC1`, the activation was -0.14%.

Consider `O=C(O/N=C(/c1ccccc1)c1ccncc1)c1ccccc1[N+](=O)[O-]`, for which the activation is -1%.

Consider `COc1cc2c(=O)n(C)c3ccccc3c2cc1OC`, for which the activation was -0.16%.

As to `FC(F)(F)c1cc(-c2ccco2)nc(N2CCOCC2)n1`, the activation was 2.59%.

Consider `CCC(C(=O)NCc1ccccc1)n1c(Cc2cc(F)cc(F)c2)nc2ccccc21` (configuration not stated), for which the activation was -1.34%.

With `O=C(NC(=O)c1ccccc1N1CCCCC1)Nc1ccc(Br)cc1`, the activation was 22.9% (active).

Regarding `CCOc1ccc(-c2cc(C(=O)N/N=C/c3ccc(O)cc3)c3ccccc3n2)cc1`, the activation was -0.07%.

For the compound `Cc1ccc(NC(=O)CC(=O)Nc2ccc(C)cc2)cc1`, the activation is 5.18%.

As for `COc1c(C)cc(C(O)c2ncc(-c3cccc(C(F)(F)F)c3)[nH]2)cc1C` (configuration not stated), the activation is -1.28%.

On to `COc1ccc(C(CNC(=O)c2ccc(S(=O)(=O)Nc3ccccc3C)cc2)N2CCOCC2)cc1` (configuration not stated), for which the activation is 0.05%.
